TRPM1 prom inh: inhibitors of MITF-dependent TRPM1 promoter reporter, primary screen, cell-based, SK-MEL-5, single point, luciferase | SK-MEL-5 TRPM1 promoter luciferase, 24 h | inhibition, % at 12.5 µM | actives 0.83% (n = 330,000);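 active = mean inhibition across replicates of 60% or more, whatever share of single replicates reaches that level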
CF NFkB inh: inhibitors of PAF-induced NF-kB signaling, primary screen, cell-based, GFP fluorescence, uHTS. KKLEB NF-kB-GFP reporter, GFP fluorescence overnight. inhibition, % at 5 µM. actives 0.86% (n = 360,000);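 active = at least 50% inhibition at 5 µM, scaled per plate between neutral and stimulator controls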;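 note: PAF is a Pseudomonas aeruginosa culture filtrate used as stimulus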
Peg3 prom inh: Peg3 promoter-driven luciferase inhibitors, primary screen, cell-based, HeLa, luciferase luminescence | inhibition, % at 20 µM | HeLa PEG-Prom luciferase reporter, overnight | actives 1.7% (n = 360,000) | AID 588405, 2011;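 active = inhibition of at least 50% at 20 µM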
HIF-2a block: HIF-2a reporter inhibitors, primary screen, luminescence, 786-0 RCC cells; 786-0 RCC cells HIF-2a reporter, luciferase luminescence, overnight; inhibition, % at 18.8 µM; actives 0.72% (n = 360,000);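 active = inhibition of the luminescence signal of 40% or more relative to plate controls, in a single-dose primary screen at 18.75 µM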
ABHD5-PLIN5 inh: ABHD5-PLIN5 interaction inhibitors, primary screen, cell lysate, split luciferase complementation, luminescence. Perilipin-5 (Homo sapiens) + 1-acylglycerol-3-phosphate O-acyltransferase ABHD5 (Homo …. Split G. princeps luciferase complementation, 4 h. inhibition, % at 4 µM. actives 0.78% (n = 360,000). AID 602281, 2012;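 active = inhibition above the mean inhibition across every tested compound plus 3 SD, cut at about 22% in these data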
Target sequence (Q00G26 whole entry, looked up): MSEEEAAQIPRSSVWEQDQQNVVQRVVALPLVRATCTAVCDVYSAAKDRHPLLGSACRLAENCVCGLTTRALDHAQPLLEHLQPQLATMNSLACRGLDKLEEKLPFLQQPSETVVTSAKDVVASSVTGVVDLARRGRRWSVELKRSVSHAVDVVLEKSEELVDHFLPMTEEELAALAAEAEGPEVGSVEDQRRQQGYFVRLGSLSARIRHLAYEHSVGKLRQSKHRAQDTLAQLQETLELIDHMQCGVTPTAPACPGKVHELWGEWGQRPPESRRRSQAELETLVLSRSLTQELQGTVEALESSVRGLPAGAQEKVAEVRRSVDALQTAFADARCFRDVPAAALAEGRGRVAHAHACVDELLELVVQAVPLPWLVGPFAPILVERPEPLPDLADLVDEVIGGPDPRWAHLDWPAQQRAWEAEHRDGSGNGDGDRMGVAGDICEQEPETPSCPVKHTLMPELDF
Target sequence (Q8WTS1 whole entry, looked up): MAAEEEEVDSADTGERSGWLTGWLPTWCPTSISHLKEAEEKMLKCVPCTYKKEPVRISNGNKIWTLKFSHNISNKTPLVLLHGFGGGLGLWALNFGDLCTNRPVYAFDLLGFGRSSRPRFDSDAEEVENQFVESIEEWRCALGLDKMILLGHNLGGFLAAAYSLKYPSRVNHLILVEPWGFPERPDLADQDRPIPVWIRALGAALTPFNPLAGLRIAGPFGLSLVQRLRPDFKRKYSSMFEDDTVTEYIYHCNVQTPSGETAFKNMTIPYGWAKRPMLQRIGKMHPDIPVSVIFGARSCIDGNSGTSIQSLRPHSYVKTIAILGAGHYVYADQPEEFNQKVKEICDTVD
KKLEB tox: cytotoxicity in KKLEB CF airway cells, primary screen, cytotoxicity control for CF NF-kB inhibitor project, cell-based, uHTS, fluorescence assay plates. KKLEB CF airway cells viability, ATPlite luminescence, overnight; stronger effect = lower value; cells stimulated with P. aeruginosa culture filtrate. activity change (cytotoxicity), % at 5 µM. actives 0.36% (n = 360,000);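 active = corrected activity change at or below -50% at 5 µM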
CF NFkB conf: inhibitors of PAF-induced NF-kB signaling, retest, confirmation, cell-based, GFP fluorescence, single concentration; KKLEB CF airway cells, overnight; shares compounds with CF NFkB inh; inhibition, % at 5 µM; actives 64% (n = 1,300); in the data active = inhibition above about 40%;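 note: stimulus PAF is a Pseudomonas aeruginosa filtrate and not platelet activating factor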
Of the large screens only hits and unclear results are named; the others gave an inactive call (follow-up assays come after a bar, where shown); ! = not active in a repeat. Shown are actives, neighbours in structure and some others; about 3.1% of the full set was active somewhere.

O=C(NCC(=O)N(c1ccccc1F)C(C(=O)NC1CCCC1)c1cccnc1)c1ccco1 (stereo not given)	none
CCOc1ccc(C(C(=O)NC2CCCC2)N(C(=O)c2snc(C(N)=O)c2N)c2cccc(O)c2)cc1 (stereo not given)	CF NFkB inh 75.0, Peg3 prom inh 52.7 | CF NFkB conf 69.8
CSc1ccc(/C=C(\C#N)C(=O)NC2CCCCC2C)cc1 (stereo not given)	CF NFkB inh 53 | CF NFkB conf inactive
CCC(=O)OC1(C(C)=O)CCC2C3CCC4=CC(=O)CCC4(C)C3CCC21C (stereo not given)	CF NFkB inh 50.7 | CF NFkB conf inactive
CN(Cc1ccc(Cl)cc1Cl)C(=O)C1CSC2(C)CCC(=O)N12 (stereo not given)	none (no result: TRPM1 prom inh)
CCOC(=O)/C=c1/s/c(=C\c2c(OC)ccc3ccccc23)c(=O)n1CC(=O)NCC1CCCO1 (stereo not given)	CF NFkB inh 53.7 | CF NFkB conf 65.0
COc1cc(NC(=O)c2cc3cccc(OC)c3o2)cc(C(=O)Nc2cccc(C(F)(F)F)c2)c1	CF NFkB inh 61.7 | CF NFkB conf 69.8
c1ccc2c(-c3ccc4nncn4c3)cncc2c1	CF NFkB inh 73 (no result: TRPM1 prom inh) | CF NFkB conf 89
CN(C)c1ccc(C(C(=O)NC2CCCCC2)N(Cc2ccco2)C(=O)c2snc(C(N)=O)c2N)cc1 (stereo not given)	CF NFkB inh 87.7 | CF NFkB conf 79.3
COc1cccc(C(=O)N2CCCc3ccccc32)c1	CF NFkB inh 53.5 | CF NFkB conf inactive
O=C(N1CCCCCC1)N1CCN(S(=O)(=O)c2cccc([N+](=O)[O-])c2)CC1	none
COc1cccc(-c2nnc3sc(C4CCCCC4)nn23)c1	CF NFkB inh 86 | CF NFkB conf 96
O=CNC1c2ccccc2CCc2ccccc21	none
O=C(/C=C/c1ccco1)NC(=S)Nc1nc(-c2ccc(Cl)cc2)cs1	none
CCOC(=O)/C(C#N)=C1\CC2CCC1(C)C2(C)C (stereo not given)	none
CCNC(=O)C1(C)CCCN(Cc2ccc(-c3ccccc3)o2)C1 (stereo not given)	CF NFkB inh 58 (no result: TRPM1 prom inh) | CF NFkB conf 63
O=C(NC(=S)Nc1cccc2[nH]ncc12)c1ccccc1	CF NFkB inh 62.0 | CF NFkB conf inactive
Cc1c(CCNC=O)cc(C)c2c3c(oc12)CCCC3	CF NFkB inh 58.0 | CF NFkB conf inactive
Nc1cc2c(cc1Br)[nH]c(=O)c1ccccc12	TRPM1 prom inh 93.0, CF NFkB inh 58.2 | CF NFkB conf inactive
CCCn1c(SCC(=O)NCCCN2CCCC2=O)nc2ccccc2c1=O	none
Cc1nnn(-c2nonc2N)c1C(=O)N/N=C/c1ccccc1O	none
Cc1ccsc1CN(C)c1ncnc2ccc(-c3ccoc3)cc12	CF NFkB inh 83.6 (no result: TRPM1 prom inh) | CF NFkB conf 96.7
O=C(CCC1CCCN(C(=O)c2ccc3c(c2)OCO3)C1)N1CCN(c2ccccn2)CC1 (stereo not given)	none
Cc1cc(C)nc(SCCC(=O)Nc2ccccc2Cl)n1	none
CCN(CC)S(=O)(=O)c1ccc(Cl)c(C(=O)OC2CC(C)OC2=O)c1 (stereo not given)	none
C/C(=N/NC(=O)c1cccs1)c1ccc(NC(=O)COc2ccc(Cl)cc2)cc1	CF NFkB inh 59.0 | CF NFkB conf 77.8
COc1cc(C(=O)NCc2nnc(SCC(=O)NCCc3ccccc3)o2)cc(OC)c1OC	none
Cc1cc(NC(=O)c2ccc3sc([C@@H]4O[C@H](CO)[C@H](O)[C@H](O)[C@H]4O)nc3c2)no1	none (no result: TRPM1 prom inh)
Cn1c(SCC(=O)c2ccc(O)cc2O)nnc1-c1ccccc1	none
COc1ccc(Cl)cc1/C=C1/C(=O)ON=C1C	none
O=C(NCCc1ccccc1)c1nccc2ccccc12	none
COC(=O)C1(Cc2ccc(O)cc2)OC(=O)C(O)=C1c1ccc(O)cc1 (stereo not given)	none
Cc1ccc(S(=O)(=O)Nc2ccc3c(c2)C(=O)N([C@@H](C)CO)C[C@@H](C)[C@@H](CN(C)C(=O)NC(C)C)OCCCC[C@H](C)O3)cc1	none (no result: TRPM1 prom inh)
Cc1ccc(C(=O)COC(=O)c2cc(Cl)ccc2O)cc1[N+](=O)[O-]	CF NFkB inh 52 | CF NFkB conf 47
CCC(=O)NC(c1ccc(OC)cc1)c1cc(Cl)c2cccnc2c1O (stereo not given)	none
O=C(CS(=O)(=O)c1cn(CC(=O)N2CCCC2)c2ccccc12)Nc1ccccc1F	none
Cc1ccc(S(=O)(=O)N(C)CC(=O)NNC(=O)CCC(=O)c2ccc(F)cc2)cc1	none
COc1cc(NC(=O)c2csc(-c3ccncc3)n2)cc(C(=O)Nc2cccc(C(F)(F)F)c2)c1	CF NFkB inh 56.9! | CF NFkB conf 71.1
COc1ccc2c(C)nc(Nc3nc(-c4ccccc4)cc(=O)[nH]3)nc2c1	TRPM1 prom inh 70.2, CF NFkB inh 63.9, Peg3 prom inh 108.2 | CF NFkB conf inactive
O=c1[nH]c(=O)n(Cc2ccc(Oc3ccccc3)cc2)cc1Br	none
CCN(CC)c1ccc(CNc2nc3ccccc3n2CCN2CCCCC2)cc1	CF NFkB inh 55.0 | CF NFkB conf inactive
COc1ccccc1C(=O)Nc1ccc(OCC(=O)N2C(C)CCCC2C)cc1 (stereo not given)	none
CCOC(=O)C1CCN(C(=O)Nc2ccc3c(c2)nc(C)n3C)CC1	none
Cc1ccc(NS(=O)(=O)c2ccc(-c3cnc(C4CC4)o3)cc2)c(C)c1	CF NFkB inh 65.1 | CF NFkB conf 65.1
CC(=O)OCC(=O)[C@@]12OC(C)(C)O[C@@H]1CC1C3C[C@H](F)C4=CC(=O)C=CC4(C)[C@@]3(F)C(O)CC12C (stereo not given in full)	CF NFkB inh 73 | CF NFkB conf inactive
O=C1S/C(=C\c2ccc(N3CCOCC3)o2)C(=O)N1Cc1c(F)cccc1Cl	none
N#CC(C#N)c1ccnc2ccccc12	CF NFkB inh 58 (no result: TRPM1 prom inh) | CF NFkB conf 46
